The panel holds about 83,000 compounds, 20% with a hit somewhere; the sample as a whole holds those more often.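 Treatment: one concentration, 48 hours, 96-well format. Scoring: percent growth, with anything below 10 considered active.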 Calls of active or inactive are those of the source.

The test system of this assay is MDA-MB-468 breast. Nature of the assay: NCI-60 one-dose screen, 48 h (100 = growth as untreated, 0 = no growth, -100 = all killed). Particulars: 10 µM unless noted.
For the molecule `COC(=O)c1ccc2[nH]c(O)c(C(=Nc3ccc(N(C)C(=O)CN4CCN(C)CC4)cc3)c3cccc(OC)c3)c2c1`, the growth was 37.3% (inactive). `COc1ccc(C(=O)Nc2nc(-c3ccc(Cl)cc3)cs2)cc1`: the growth was 95.9% (inactive). The figure for `CCC1=CC2CN(C1)Cc1c([nH]c3ccccc13)[C@@](C(=O)OC)(c1cc3c(cc1OC)N(C)[C@H]1[C@@](O)(C(=O)OC)[C@H](OC(C)=O)[C@]4(CC)C=CCN5CC[C@]31[C@@H]54)C2` (stereo partly drawn) is 44.4% (inactive); for `O=C(C[C@]1(O)C(=O)Nc2ccccc21)c1cccc(C(F)(F)F)c1` it is 83.9% (inactive). The value for `CC1=NN(c2ccc(Cl)cc2)CC1(C)N=O` (stereo not drawn) was 7.84% (active); that for `CCC(=O)Oc1ccc(/C(=C(\C)c2ccccc2)c2ccc(OCCN3CCCCC3)cc2)cc1` was 70.3% (inactive). The figure for `N#Cc1ccc(NC(=O)Nc2ccc(Cc3ccc(NC(=O)Nc4ccc(C#N)cc4)cc3)cc2)cc1` is -7.75% (active); for `CCCCCCn1c(-c2ccc(C(=O)O/N=C(\N)c3ccc4ccccc4c3)cc2)nc(-c2ccccc2)c1-c1ccccc1` it is 78.8% (inactive); for `O=C(CCl)Nc1ccc(Cc2ccc(NC(=O)CCl)cc2)cc1` it is -36.8% (active). In the case of `Clc1ccc2oc3c(OCCCn4ccnc4)c4ccccc4nc3c2c1`, the growth was 66.5% (inactive).

As to `N#Cc1c(-c2cccs2)cc(-c2cnccn2)nc1SCC(=O)c1ccc(F)cc1`, the growth is 101% (inactive). The figure for `COc1cc2nc(N3CCC[C@@H](NC4=CC(=O)c5ccccc5C4=O)C3)nc(N)c2cc1OC` is -51.3% (active); for `COc1cc2c(c(OC)c1OC)C(=O)/C(=C/c1cc(C)c(O)c(C)c1)S2` it is 5.19% (active). Turning to `COCCn1cc(-c2nc(-c3cc4cccnc4n3C)cs2)c2ccccc21`, the growth is -16.1% (active). On to `COc1ccc(CN2c3ccccc3Sc3ccccc32)c(C(F)(F)F)c1`, for which the growth is 18.8% (inactive). The value for `O=C1OCC2=C1C(c1cccc(Br)c1)c1cc3c(cc1N2CCO)CCC3` (stereo not drawn) was -3.99% (active); that for `CN1CCN(C(=O)OCc2ccc3c(Cl)cc(Cl)c(O)c3n2)CC1` was 67.1% (inactive); that for `FC(F)(F)c1ccc(CNc2ccc(Cc3c[nH]c4ncc(Cl)cc34)cn2)cn1` was -0.191% (active). The figure for `CCCCCCCCCC[C@@H](C)[C@@H]1CC(=O)N[C@H]([C@@H](C)O)C(=O)N[C@@H](C)C(=O)N[C@H](C)C(=O)N[C@@H](CCC(N)=O)C(=O)N[C@H](Cc2ccc(O)cc2)C(=O)N[C@@H](C(C)CC)C(=O)O1` (stereo partly drawn) is 2.46% (active); for `O=S(=O)(NCCNc1cc(-c2c(-c3cccc(O)c3)nc3sccn23)ccn1)c1ccc(Cl)cc1` it is 51.5% (inactive); for `CCCCN1C(=O)/C(=c2\sc3n(c2=O)C2C(NN=3)N(CC)C(=O)N2CC)c2cc(Cl)ccc21` (stereo not drawn) it is 56.2% (inactive). The figure for `O=C1/C(=C/c2ccccc2O)C(=S)SN1Cc1ccco1` is 64.7% (inactive); for `N#C/C(=C\c1ccc(Cl)cc1)n1nnc2cc(F)c(F)cc21` it is 3.5% (active).

The values are drawn from PubChem BioAssay (NCI).
